The antibiotic and cytotoxicity screens of Wong et al. (2023)
About 3,300 (8.5%) of roughly 39,000 compounds were called active. This is one part of a sample in which actives are shown more often than they occur.

test system: HepG2; experiment: cytotoxicity call (relative viability < 0.9); conditions: 10 µM

| SMILES | cytotoxicity call |
| --- | --- |
| Oc1c(Cl)cc(Cl)c(Cl)c1Cc1c(O)c(Cl)cc(Cl)c1Cl | active |
| C[C@@H]1CN([C@H](C)CO)C(=O)Cc2cc(NC(=O)Nc3cccc4ccccc34)ccc2O[C@@H]1CN(C)Cc1ccc(C(F)(F)F)cc1 | active |
| O=C(NCc1ccncc1)C(=O)NC[C@H]1OCCN1S(=O)(=O)c1ccc(F)cc1 | inactive |
| CO[C@H]1CN(C)C(=O)c2cc(NS(=O)(=O)c3cn(C)cn3)ccc2OC[C@@H](C)N(Cc2cccc(F)c2)C[C@@H]1C | inactive |
| COc1ccc(S(=O)(=O)N(C)C[C@@H]2Oc3ccc(NC(=O)Nc4c(C)noc4C)cc3CC(=O)N([C@H](C)CO)C[C@@H]2C)cc1 | inactive |
| COc1ccc(S(=O)(=O)Nc2ccc3c(c2)C(=O)N([C@@H](C)CO)C[C@@H](C)[C@@H](CN(C)Cc2ccccc2)OCCCC[C@@H](C)O3)cc1 | inactive |
| Cc1ccc(S(=O)(=O)N(C)C[C@H]2Oc3ncc(C#CCC(C)C)cc3C(=O)N([C@H](C)CO)C[C@@H]2C)cc1 | inactive |
| COc1ccc(NC(=O)Nc2ccc3c(c2)C(=O)N([C@@H](C)CO)C[C@H](C)[C@H](CN(C)S(=O)(=O)c2ccc(C)cc2)OCCCC[C@H](C)O3)cc1 | active |
| C[C@@H]1CCCCO[C@@H](CN(C)C(=O)Nc2cccc3ccccc23)[C@@H](C)CN([C@H](C)CO)C(=O)c2cc(NS(=O)(=O)c3cn(C)cn3)ccc2O1 | inactive |
| COCCN1CCC(N(Cc2ccc(-c3ccc(C(F)(F)F)cc3)cc2)C(=O)Cn2c(SCc3cccc(F)c3F)cc(=O)c3ccccc32)CC1 | active |
| COc1ccc(S(=O)(=O)N(C)C[C@@H]2Oc3ccc(NS(=O)(=O)c4c(C)noc4C)cc3C(=O)N([C@H](C)CO)C[C@@H]2C)cc1 | active |
| COc1ccc(NC(=O)N(C)C[C@@H]2OCCCC[C@@H](C)Oc3ccc(NC(=O)C4CCCCC4)cc3C(=O)N([C@@H](C)CO)C[C@H]2C)cc1 | inactive |
| CCCNC(=O)N1C[C@]2(CCN(CC2)S(=O)(=O)c2cccc(c2)OC)c2c(n(c3cc(ccc23)OC)C)[C@H]1CO | inactive |
| CN1C2CCC1CC(OC(=O)c1c[nH]c3ccccc13)C2.Cl (stereo unspecified) | inactive |
| COc1ccc(S(=O)(=O)Nc2ccc3c(c2)[C@@H]2C[C@H](CC(=O)NCC4CC4)O[C@H](CO)[C@@H]2O3)cc1 | inactive |
| COc1ccc(CNS(=O)(=O)N(C)C)cc1 | inactive |
| COc1ccc(C#Cc2cnc3c(c2)C(=O)N([C@@H](C)CO)C[C@H](C)[C@H](CN(C)C(=O)CC2CC2)O3)cc1 | inactive |
| O=C(C1=C[C@H](c2coc3ccccc3c2=O)C[C@H](OCc2ccc(CO)cc2)O1)N1CCCCCCC1 | inactive |
| CCOC(=O)C1=NNC[C@@H]1C(=O)OCC | inactive |
| Cc1noc(C)c1S(=O)(=O)Nc1ccc2c(c1)C(=O)N([C@@H](C)CO)C[C@@H](C)[C@@H](CN(C)S(=O)(=O)c1ccc(Cl)cc1)O2 | inactive |
| O=C(NN1CCCCC1)c1nn(-c2ccc(Cl)cc2Cl)c(-c2ccc(C#Cc3ccc(C(F)(F)F)cc3)s2)c1CNS(=O)(=O)N1CCCC1 | inactive |
| COc1ccc(NC(=O)Nc2ccc3c(c2)C(=O)N([C@@H](C)CO)C[C@@H](C)[C@H](CN(C)S(=O)(=O)c2ccc(C)cc2)OCCCC[C@@H](C)O3)cc1 | inactive |
| CC(=O)[C@@H](OC(=O)CS(C)(=O)=O)C(=O)NCc1ccccc1 | inactive |

| SMILES | cytotoxicity call |
| --- | --- |
| COc1ccc(S(=O)(=O)N(C)C[C@@H]2Oc3c(NC(=O)Nc4cccc5ccccc45)cccc3C(=O)N([C@H](C)CO)C[C@@H]2C)cc1 | inactive |
| Cc1ccc(S(=O)(=O)Nc2cccc3c2O[C@@H](CN(C)S(=O)(=O)c2ccccc2)[C@H](C)CN([C@@H](C)CO)C3=O)cc1 | inactive |
| COc1ccc(S(=O)(=O)Nc2ccc3c(c2)C(=O)N([C@@H](C)CO)C[C@@H](C)[C@H](CN(C)CC2CCCCC2)OCCCC[C@H](C)O3)cc1 | inactive |
| C[C@H]1CN([C@@H](C)CO)C(=O)Cc2cc(NS(=O)(=O)c3ccc(F)cc3)ccc2O[C@@H]1CN(C)Cc1ccc(-c2ccccc2)cc1 | inactive |
| CC(C)OC(=O)c1cn(Cc2c(F)cccc2F)c2sc(-c3ccc(NC(=O)C(C)C)cc3)c(CN(C)Cc3ccccc3)c2c1=O | active |
| C[C@@H]1CN([C@H](C)CO)C(=O)Cc2cc(NC(=O)Cn3cnnn3)ccc2O[C@H]1CN(C)CC1CC1 | inactive |
| C[C@H]1CN([C@@H](C)CO)C(=O)c2cccc(NC(=O)NC3CCCCC3)c2O[C@H]1CN(C)C(=O)Nc1cccc2ccccc12 | inactive |
| C[C@@H]1CN([C@@H](C)CO)C(=O)c2cc(NC(=O)Nc3ccc(F)cc3)ccc2O[C@@H]1CN(C)C(=O)Nc1ccc(C(F)(F)F)cc1 | inactive |
| CC(C)c1ccc2c(ccc[n+]2C)c1 | inactive |
| C[C@H]1CN([C@@H](C)CO)C(=O)c2cc(NC(=O)Nc3ccc(C(F)(F)F)cc3)ccc2O[C@@H]1CN(C)Cc1ccc(Oc2ccccc2)cc1 | inactive |
| CC(C)(C)[S@](=O)N1Cc2cc(C(=O)N[C@@H]3CCN(Cc4ccccc4)C3)nc(-c3cccc(-c4cccnc4)c3)c2[C@@H]1CCO | inactive |
| Cc1ccc(S(=O)(=O)Nc2ccc3c(c2)C(=O)N([C@@H](C)CO)C[C@H](C)[C@@H](CN(C)Cc2ccc4c(c2)OCO4)OCCCC[C@H](C)O3)cc1 | inactive |
| COc1ccc(S(=O)(=O)Nc2ccc3c(c2)CC(=O)N([C@@H](C)CO)C[C@@H](C)[C@@H](CN(C)Cc2ccc(Cl)c(Cl)c2)O3)cc1 | active |
| C[C@H](CO)N1C[C@H](C)[C@H](CN(C)S(C)(=O)=O)Oc2ccc(NC(=O)CCC(F)(F)F)cc2CC1=O | inactive |
| C[C@H](CO)N1C[C@H](C)[C@@H](CN(C)S(C)(=O)=O)Oc2ccc(NC(=O)Cn3cnnn3)cc2C1=O | inactive |
| C[C@@H]1CCCCO[C@H](CN(C)Cc2ccc(C(F)(F)F)cc2)[C@H](C)CN([C@H](C)CO)C(=O)c2cc(NC(=O)Nc3ccccc3)ccc2O1 | active |
| C#CC1(O)CCC2C3CCc4cc(O)ccc4C3CCC21C (stereo unspecified) | active |
| COc1cccc(S(=O)(=O)Nc2ccc3c(c2)[C@H]2C[C@H](CC(=O)NC4CCCCC4)O[C@@H](CO)[C@H]2O3)c1 | inactive |
| Nc1cncc(Cl)n1 | inactive |
| Cc1noc(C)c1S(=O)(=O)Nc1ccc2c(c1)C(=O)N([C@H](C)CO)C[C@@H](C)[C@@H](CN(C)C(=O)Nc1cccc3ccccc13)OCCCC[C@@H](C)O2 | inactive |
| Cc1ccc(S(=O)(=O)N(C)C[C@H]2Oc3c(NS(=O)(=O)c4ccc(F)cc4)cccc3C(=O)N([C@H](C)CO)C[C@@H]2C)cc1 | inactive |
| C[C@@H]1CN([C@H](C)CO)C(=O)c2cc(NC(=O)Nc3ccc(F)cc3)ccc2O[C@@H](C)CCCCO[C@H]1CN(C)S(=O)(=O)c1cccs1 | inactive |
| CNC[C@@H]1OCCCC[C@H](C)Oc2ccc(NC(=O)Nc3ccc(C(F)(F)F)cc3)cc2C(=O)N([C@H](C)CO)C[C@H]1C | inactive |
